Among the data in PubChem BioAssay AID1508600 (Functional Genomics Laboratory (NCATS/FGL), 2020) are z-score values, retold here.

Screen size: about 53,000 sequences; about 3,700 (7%) were called active.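 How the source made its calls: active means gene knockdowns whose robust z-score for IL-1 alpha signal is at least 2 or at most -2, so actives lie on both sides; inactive means the rest.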 The full list was thinned out, with actives kept by preference.

A short description of the test: Components of the Cytosolic LPS Sensing Pathway: Gene Identification via Genome-wide siRNA Screen. The note with it: RAW264.7 macrophages, IL-1a HTRF, actives lie on both sides, screened at 100 nM (by protocol), cells primed 5 h with Pam3CSK4 first. From the text:
Non-canonical inflammasome activation by cytosolic LPS is a critical component of the host response to Gram-negative bacterial infection, however we lack a comprehensive understanding of the cellular processes that control this pathway. Here we describe a genome-wide siRNA screen to identify genes regulating the mouse macrophage IL-1 alpha response to cytosolic LPS.
RAW264.7 cells were maintained in complete DMEM media, comprising DMEM with 4.5 g/L glucose, 10% FBS (Gemini Bio-Products, West Sacramento, CA), 2 mM Glutamine (Lonza) and 20 mM HEPES (Lonza), hereafter complete DMEM.
The RNAi screen was conducted in 384-well format using the Ambion Silencer Mouse Genome siRNA Library (#4391425), which consists of three unique, nonoverlapping, nonpooled siRNAs for each of 17,000 gene targets. siRNA reagents ([…]) were stamped into 384-well white flat-bottom microplates (Corning, 3570) using a Velocity11 VPrep liquid handling system (Agilent) integrated into a BioCel robotic platform (Agilent) in columns 1-22, leaving columns 23-24 empty for negative (Ambion, Negative control #1) and positive (mouse Casp4) controls, respectively. The median value of each plate's negative control column was used to normalize sample wells, and the positive control was used to assess transfection efficiency and assay performance.
Lipofectamine RNAiMAX Transfection Reagent ([…]; Invitrogen) was added in […] serum-free, antibiotic-free media to plate wells using a Thermo Scientific Matrix WellMate and Microplate Stacker. Plates were incubated for 45 min at room temperature to allow for the sufficient formation of siRNA-lipid complexes. Cells were seeded at a density of 1x10^4 cells per well in 20 microL media containing 20% (vol/vol) FBS without antibiotics. The final concentration of siRNA in each well was 100 nM. Cells were cultured for 48h at 37 degrees C in 5% CO2 before addition of […] of TLR ligand Pam3CSK4 for 5 hours. The medium was then removed, replaced with […] growth media and cell were transfected with […] of LipidA and TransIT-TKO (Mirus) for 24 hour. At the end of the LipidA treatment, […] of supernatant was transferred to a 384 Greiner Bio-one non-binding low volume plate and […] of IL-1a HTRF reagent (Cisbio, 62MIL1APEH) was added and incubated at room temperature overnight. The plates were read on an EnVision plate reader (PerkinElmer). Cell viability was measured by adding 20ul Cell Titer Glo to the original plate and running a luminescence read on the EnVision. The quantified IL-1a signal for each siRNA gene-targeted well was divided by the median of the negative control wells and multiplied by 100 to achieve a negative control normalized value for each well/siRNA. This normalized value was then used to generate a robust z-score by first taking the log of each value and then by subtracting the median and dividing by the […].
On the technique in general: TR-FRET usually uses a lanthanide donor and a delayed reading to cut background.
Regarding GCUGGAGAACCUCCCUAAATT against Mrps33, the z-score was 1.14 (inactive). Take GGAAGUGGAAAAACUGGUGTT against Ddx1: the z-score is -1.21 (inactive). For “GGAACUAACGGAAUUACUGTT against Arl3” the value was 0.951 (inactive).

As for GGACAAGUACAGGUUCCUATT against Vrk3, the z-score is 0.536 (inactive). On to GGGUGUUUGGAGAUUGUGUTT against Heatr3, for which the z-score was -2.93 (active).

CCAAGCAUUAUGAGAUGCUTT against Sec23b: the z-score was 0.749 (inactive). In the case of CCAAUAAGGCAUAUGUUUUTT against Scarb2, the z-score is -0.608 (inactive). For GCACCUCCUUAUGUGUCAUTT against Chrm2 the value was 0.729 (inactive); for CGACAUCCCAAUAAACAAGTT against Lcn3, -1.1 (inactive); for GCGGCUUUACAAGGAUGACTT against Elob, 2 (active).

Take CCUCGACAUCUAAUGAAGATT against 4933405O20Rik: the z-score is -1.58 (inactive). For “CCUCCUAAGGAUGAAGAUUTT against Calml4” the value was 0.654 (inactive). With GCUAUGACUUCAACGACUATT against Pcsk4, the z-score was -0.309 (inactive). For GGUGCCAAUCCUUUGGACATT against 4930590J08Rik the value was 3 (active); for GCUGCUACGUGUUCAAGGUTT against Ctss, 0.00488 (inactive); for GGUAAAUGUCUGCUCUGAGTT against Selenok, -2.53 (active). For GCGGAUGAUCAAGAAUCGATT against Atf6b the value was -0.421 (inactive). For GGGCAAACUCUAGAGCUACTT against Pdgfrl the value was -0.0578 (inactive); for GGUAAACUCAAGUUUUCAGTT against Inpp5j, 2.36 (active).

As to GGACAGAUACGUUAUCAAGTT against Il3, the z-score is 1.31 (inactive).

Consider GCCGUUCACCAUGAAAUGGTT against Prkci, for which the z-score was -0.898 (inactive). For GCUCAUCGUGUUCGCUAUATT against Tuft1 the value was -0.235 (inactive). As to GGAGCUAGCUAGAACAAGUTT against Slmap, the z-score was 1.58 (inactive). As for GGAUCUUGAUAGACUGAUGTT against Rhox5, the z-score is 0.362 (inactive).

As to GGAAGUCUACAAGUGGCCATT against Nr1d1, the z-score was -0.467 (inactive). For GGUGUACCAAGUGUUUUCATT against Faf2 the value was 3.08 (active).

As for GGUUCCAUAACCUGUGUCATT against Fbxo28, the z-score is 0.272 (inactive). Turning to GGAUGUAUGCCAAAGAAUUTT against Fmo5, the z-score is -0.0456 (inactive). For GGUGGUCUUUUCCCAGCAGTT against Msrb3 the value was 0.793 (inactive). For GCAAGCACGGAGAACCAAUTT against Selenoi, the z-score was -0.212 (inactive). For GCUCAGAUAAUGGCCUACATT against Smarca4 the value was 2.28 (active); for GCUUGGUGUAAUCAUGCGCTT against Prl7d1, 0.314 (inactive). Take GCACAUGUAUCCAUGCUUCTT against Kcnj11: the z-score is -0.815 (inactive). For GAGGAAGACACUUUUCCUGTT against Atp23 the value was 0.765 (inactive); for CCUGAGAUUGGGAAAUUCUTT against Engase, 2.02 (active).

For GCUUGGACCAUAAAUACUGTT against Senp5, the z-score is 0.051 (inactive). For GGAAAAGGAAGAACUGAUUTT against Sptlc1 the value was -0.477 (inactive).

For the sequence CGUUAGCUGUUAUGAUCUATT against Cept1, the z-score is 0.203 (inactive).

Consider GGAGAGUGUGUUUUCAGGCTT against Bop1, for which the z-score was 3.08 (active).

For the sequence GCUGAUCGCUUUGAUUCGATT against Fkbp11, the z-score was -0.495 (inactive). For GCCACGACCAUUCAGACUCTT against Lrrc42 the value was 1.27 (inactive); for CGUGAGGUUAUGAUGUAUUTT against Gm5444, -1.3 (inactive). For GCCGGAAUCCUGUGGAAUCTT against Kat14 the value was 6.46 (active).

With CCUGCCAAUCUGUCUAAGUTT against Haus1, the z-score was -0.121 (inactive). For GGAAACGAAGAGGAAGAAUTT against Ddit3 the value was -0.571 (inactive). Regarding GCAAAUCGACCACUUUCCGTT against Cacng2, the z-score was 4 (active).

As to “GGCACAUUCAACAACAUUUTT against Zfp592”, the z-score is 1.61 (inactive).

CCUUUUCAAGCUAACAACATT against Gba2: the z-score is -0.0808 (inactive). Take GGGAUUCUCCAAAAGGAAGTT against Arhgap6: the z-score was 0.856 (inactive). As for CGACAUGUCAAAACUCACGTT against Zfp791, the z-score was 1.22 (inactive).

Consider GGUCCUGGACUUCAUGCUATT against Galnt6, for which the z-score is 2.75 (active). In the case of GCAUUAAAAACCCUUUUUGTT against B230354K17Rik, the z-score is 1.68 (inactive).

Regarding GCCAGUCAUUCAGUAAAGUTT against Mysm1, the z-score is -1.15 (inactive). For UGAUAGUCUCCACUAAAUUTT against Gm4884 the value was -0.265 (inactive). For GGGAUAUUCAUUGACUUUGTT against Prr5 the value was -1.88 (inactive); for GGAGCUAAACUCCUUGAAGTT against Slc22a4, 2.07 (active); for GGGCUUUCCUCAAGGUAGUTT against Olfr62, -1.39 (inactive). For GGUAUUUAAGUGAUACAUCTT against Ddost the value was -0.321 (inactive); for CCUUUCAUACCUUAGGUUATT against Slc25a44, -0.42 (inactive); for GCCUAAGCCUACCAAACGATT against Ints3, 0.0965 (inactive).

GGCAACAGCAUCCUACUCUTT against Olfr652: the z-score is -2.12 (active). For GGAAAUGUACAUCAUCAAGTT against Cnga2 the value was -1.24 (inactive); for CCGACAUUCGAGUUUUGCGTT against Rrp9, -0.532 (inactive). For CCCAAUCCUGUCAAUAGUCTT against Gfpt1 the value was -0.911 (inactive); for GCAGAGUGCUCGUAGAGUGTT against Heatr5a, 0.96 (inactive). For GCCGAGAUGAGCUCCUAAUTT against Krt27 the value was 1.29 (inactive); for GGACAUAAGAGAAUGGUCATT against Lpp, 2.07 (active). With GGUAUUUCUUUGUGGUGCUTT against Ptch2, the z-score was 1.45 (inactive). For AGAAGAUACCGAUCAAGCGTT against Nsmce3 the value was 0.049 (inactive). For GGAAGAGGAAAUCACCACATT against Clec11a the value was -2.16 (active); for GCAUGUGACUCCAUAUAAATT against Cldn15, -0.117 (inactive); for GGUAAACAGAAUAGAAUCCTT against Lcmt1, 0.622 (inactive). For GGAUUCUCACAAGUAAUUCTT against Ifi203 the value was 0.272 (inactive). GCUUAAUCCUUAGUCAGCATT against F2rl2: the z-score was -0.591 (inactive). As for GGCUAUGAAUAAACUUUUCTT against Olfr1016, the z-score is 0.429 (inactive). For GCUUGCCUGACCUGAAACATT against Apool the value was -2.38 (active).

As to GAGAACUCUCUAAACAAGUTT against Cks2, the z-score was 0.714 (inactive).

Consider GGCUUCCAGUAAUGACAAUTT against Vwc2l, for which the z-score was -1.67 (inactive). Take GGACUACCACAGCCUCUUCTT against Pxn: the z-score is 0.173 (inactive).

On to GGCUCCAAUAAAGUGCCUUTT against Elf3, for which the z-score was 1.46 (inactive). In the case of GCAUACAGCUCAACAGUCATT against Padi2, the z-score is -0.51 (inactive). For GGCUGUCAUGCAUUAUAUGTT against Tfeb the value was -0.535 (inactive); for GCUUGAUAUAGUAUCCUUUTT against Prpf38b, -2.05 (active).

GGCACCAAUUACAAGAAAATT against V1rg10: the z-score was 0.257 (inactive).

Take CCUAAACUCAGUGCCUCAGTT against Mrps36: the z-score is 0.579 (inactive). Regarding GCGGUCAAAUGCAACAAACTT against Fabp5, the z-score was -0.33 (inactive). With GGAGCUGUGCGGUCUGUUATT against Mul1, the z-score is -0.626 (inactive). For the sequence GCUAAGACUCUUGAAUCAGTT against Zfp280d, the z-score was 3.72 (active). As for UUGUUCAAGAGCUAGAGAUTT against Atg2a, the z-score was 0.811 (inactive). For GGUUAAUAAUGCGACAGCATT against Rbfox1 the value was 0.00257 (inactive); for AAGGUGCAGAGUUACACGUTT against H2-T10, 1.17 (inactive); for GGCUUUCAUGUGCCGUUUUTT against Gstm5, 2.39 (active).

For GGAGAUCCUUCAUUACCUGTT against Psap, the z-score is -1.34 (inactive). For GGCUGUCAGAACCAACUACTT against Tshb the value was 0.214 (inactive); for GCCUGGUCUCACUAUGUAGTT against Hpvc2, 0.129 (inactive). For the sequence GGUCGGUGUUUUAUCUGCUTT against Slc17a9, the z-score is -3.2 (active). As for GGAGGACUAGGAGUGAUUGTT against Fggy, the z-score is -0.363 (inactive). For CCACUUACAUGUCAGAUUATT against Slc30a6 the value was 1.09 (inactive). For UAUCACAGACAUGAAAGAATT against Lst1, the z-score was 0.105 (inactive). For GGAAGCAAGUAUCCCGAAUTT against Snhg11 the value was -2.58 (active); for CCUCGAAUGCAGACGUACGTT against Sdhb, 1.67 (inactive); for GGCAAGACUAUGAAUAUAATT against Ufsp2, -0.486 (inactive). Regarding GGAAUGCAUGCUAAUUCAGTT against Thsd1, the z-score is 1.1 (inactive). With GGCGGACGUGAAGAACUUGTT against Letmd1, the z-score is 1.28 (inactive). As for GGAAGACCUAAACAACGGCTT against Dusp10, the z-score was -1.55 (inactive). On to GUCUGAGCGACUGUCUCCATT against Mef2b, for which the z-score is -2.17 (active). For CCAUCUUGGGUUCUGGUCATT against Zc3h4 the value was -0.204 (inactive); for GUAGUUAGGAACUCUUGCUTT against Thnsl2, -0.086 (inactive).
